Reference: paper PMC7862700, “An all-to-all approach to the identification of sequence-specific readers for epigenetic DNA modifications on cytosine”

Experiments:
Experiment in all cases: DAPPL (digital affinity profiling via proximity ligation, sequencing); 10 mM Tris-HCl pH 7.5, 50 mM NaCl, 1 mM DTT, 4% glycerol, room temperature, 30 min; GST-TFs on glutathione beads, 16-mer random dsDNA library, 0.1% formaldehyde crosslink after washing; high values mean tight binding
Conditions in all cases: protein: recombinant; tags: N-terminal GST; dsDNA, one strand shown
[1] = molecular target: T1, FLI1 (Homo sapiens, UniProt Q01543 1-452)
T1 sequence: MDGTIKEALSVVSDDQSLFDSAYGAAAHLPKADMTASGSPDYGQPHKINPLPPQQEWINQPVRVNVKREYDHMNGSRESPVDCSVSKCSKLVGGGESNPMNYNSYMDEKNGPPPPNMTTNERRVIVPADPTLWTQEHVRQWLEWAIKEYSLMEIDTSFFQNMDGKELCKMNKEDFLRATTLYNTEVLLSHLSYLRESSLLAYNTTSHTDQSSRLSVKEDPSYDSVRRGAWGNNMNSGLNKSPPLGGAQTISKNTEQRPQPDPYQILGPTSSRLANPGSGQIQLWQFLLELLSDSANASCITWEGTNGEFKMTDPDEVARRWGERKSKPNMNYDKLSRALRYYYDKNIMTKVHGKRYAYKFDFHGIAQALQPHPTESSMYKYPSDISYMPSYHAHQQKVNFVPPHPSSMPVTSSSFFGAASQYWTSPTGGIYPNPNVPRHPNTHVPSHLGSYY
Procedure, shortened: (§1)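 Human transcription factors were made in yeast as GST fusions, captured on glutathione beads and barcoded with DNA. With a tag-only sample included, the pool was incubated with 200 nmole of a random double-stranded 16-mer DNA library in Tris/NaCl/DTT/glycerol buffer at room temperature for 30 min, then crosslinked with 0.1% formaldehyde after washing, ligated by proximity, amplified and sequenced. For binding signal, each hexamer's read frequency for a factor is divided by its frequency for the tag-only sample.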

[2] = molecular target: T2, ELK1 (Homo sapiens, UniProt P19419 1-428)
T2 sequence: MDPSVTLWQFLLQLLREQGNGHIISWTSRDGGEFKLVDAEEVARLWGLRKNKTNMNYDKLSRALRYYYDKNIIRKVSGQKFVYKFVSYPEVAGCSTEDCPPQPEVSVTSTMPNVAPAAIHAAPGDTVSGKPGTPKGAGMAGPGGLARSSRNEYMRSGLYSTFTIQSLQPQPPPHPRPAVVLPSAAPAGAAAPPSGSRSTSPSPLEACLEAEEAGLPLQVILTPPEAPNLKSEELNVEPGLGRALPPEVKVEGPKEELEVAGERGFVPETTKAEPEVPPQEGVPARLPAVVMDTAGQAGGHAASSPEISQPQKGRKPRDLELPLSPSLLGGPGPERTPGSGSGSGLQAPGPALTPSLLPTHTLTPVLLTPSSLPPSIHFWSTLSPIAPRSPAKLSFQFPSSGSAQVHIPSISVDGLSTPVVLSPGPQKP
Procedure, shortened: as §1

[3] = molecular target: T3, GABPA (Homo sapiens, UniProt Q06546 1-454)
T3 sequence: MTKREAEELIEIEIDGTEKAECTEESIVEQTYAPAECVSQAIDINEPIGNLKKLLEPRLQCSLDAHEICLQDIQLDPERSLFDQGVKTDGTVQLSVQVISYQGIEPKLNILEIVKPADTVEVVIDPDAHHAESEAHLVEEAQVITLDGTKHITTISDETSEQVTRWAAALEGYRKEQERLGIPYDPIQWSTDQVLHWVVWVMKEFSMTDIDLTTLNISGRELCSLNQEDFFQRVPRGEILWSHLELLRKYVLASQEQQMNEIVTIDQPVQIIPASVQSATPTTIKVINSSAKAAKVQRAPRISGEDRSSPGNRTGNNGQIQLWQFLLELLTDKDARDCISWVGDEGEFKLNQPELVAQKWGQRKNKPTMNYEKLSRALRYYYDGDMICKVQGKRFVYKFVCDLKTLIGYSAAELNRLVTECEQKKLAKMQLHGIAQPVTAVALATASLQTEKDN
Procedure, shortened: as §1

[4] = molecular target: T4, ERG (Homo sapiens, UniProt P11308 1-479)
T4 sequence: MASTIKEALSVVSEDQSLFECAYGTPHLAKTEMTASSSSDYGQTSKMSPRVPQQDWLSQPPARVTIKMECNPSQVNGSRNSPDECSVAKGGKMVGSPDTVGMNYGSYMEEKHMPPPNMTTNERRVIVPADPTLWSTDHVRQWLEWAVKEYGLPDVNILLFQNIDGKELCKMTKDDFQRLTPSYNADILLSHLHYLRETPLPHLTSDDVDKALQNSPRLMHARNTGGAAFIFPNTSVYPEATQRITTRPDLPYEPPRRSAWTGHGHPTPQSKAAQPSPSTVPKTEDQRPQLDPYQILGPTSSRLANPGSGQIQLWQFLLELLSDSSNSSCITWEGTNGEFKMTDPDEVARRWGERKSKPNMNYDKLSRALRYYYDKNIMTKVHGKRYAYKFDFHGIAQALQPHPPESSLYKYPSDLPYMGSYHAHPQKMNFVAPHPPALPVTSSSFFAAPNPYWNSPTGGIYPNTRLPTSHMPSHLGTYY
Procedure, shortened: as §1

[5] = molecular target: ELF1 (Homo sapiens, UniProt P32519 1-619)
Procedure, shortened: as §1

[6] = molecular target: T5, EHF (Homo sapiens, UniProt Q9NZC4 1-300)
T5 sequence: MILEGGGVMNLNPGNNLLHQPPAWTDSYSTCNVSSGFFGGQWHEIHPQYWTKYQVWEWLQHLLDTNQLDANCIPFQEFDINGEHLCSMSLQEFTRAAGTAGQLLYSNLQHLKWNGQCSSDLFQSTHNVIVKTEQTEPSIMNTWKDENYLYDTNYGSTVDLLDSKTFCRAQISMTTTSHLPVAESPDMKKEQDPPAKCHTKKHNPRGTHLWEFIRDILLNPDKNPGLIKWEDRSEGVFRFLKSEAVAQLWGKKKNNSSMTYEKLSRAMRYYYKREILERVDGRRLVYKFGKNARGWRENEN
Procedure, shortened: as §1

[7] = molecular target: SPI1 (Homo sapiens, UniProt P17947 1-270)
Procedure, shortened: as §1

[8] = molecular target: SPIB (Homo sapiens, UniProt Q01892 1-262)
Procedure, shortened: as §1

[9] = molecular target: T6, ELK3 (Homo sapiens, UniProt P41970 1-407)
T6 sequence: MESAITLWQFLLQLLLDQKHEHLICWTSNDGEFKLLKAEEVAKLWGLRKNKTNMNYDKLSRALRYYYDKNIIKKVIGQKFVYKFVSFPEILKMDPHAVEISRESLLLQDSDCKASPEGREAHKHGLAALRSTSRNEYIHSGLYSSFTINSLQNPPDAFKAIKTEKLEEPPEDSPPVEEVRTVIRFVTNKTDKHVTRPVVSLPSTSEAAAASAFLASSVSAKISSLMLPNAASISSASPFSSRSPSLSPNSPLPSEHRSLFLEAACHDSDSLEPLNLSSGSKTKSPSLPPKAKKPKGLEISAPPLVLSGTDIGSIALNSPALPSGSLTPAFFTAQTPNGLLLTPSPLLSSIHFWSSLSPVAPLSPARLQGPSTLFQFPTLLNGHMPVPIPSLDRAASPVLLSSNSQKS
Procedure, shortened: as §1

Sequence of ELF1 (P32519 whole entry): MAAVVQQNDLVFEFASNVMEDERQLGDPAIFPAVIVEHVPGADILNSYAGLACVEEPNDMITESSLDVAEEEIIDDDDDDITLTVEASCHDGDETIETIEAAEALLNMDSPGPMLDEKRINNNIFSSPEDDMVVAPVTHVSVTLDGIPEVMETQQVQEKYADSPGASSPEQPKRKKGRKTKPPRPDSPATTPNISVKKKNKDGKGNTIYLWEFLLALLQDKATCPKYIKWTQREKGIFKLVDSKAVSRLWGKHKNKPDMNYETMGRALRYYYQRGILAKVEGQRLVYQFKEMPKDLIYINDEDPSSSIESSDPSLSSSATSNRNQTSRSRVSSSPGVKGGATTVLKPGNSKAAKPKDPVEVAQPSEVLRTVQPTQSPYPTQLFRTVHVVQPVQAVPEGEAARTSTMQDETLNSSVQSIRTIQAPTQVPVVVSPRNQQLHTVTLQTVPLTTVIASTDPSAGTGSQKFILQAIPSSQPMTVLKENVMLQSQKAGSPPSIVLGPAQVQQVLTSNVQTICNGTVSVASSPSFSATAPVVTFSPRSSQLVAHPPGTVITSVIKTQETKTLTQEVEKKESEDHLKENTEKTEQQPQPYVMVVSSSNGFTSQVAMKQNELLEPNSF
Sequence of SPIB (Q01892 whole entry): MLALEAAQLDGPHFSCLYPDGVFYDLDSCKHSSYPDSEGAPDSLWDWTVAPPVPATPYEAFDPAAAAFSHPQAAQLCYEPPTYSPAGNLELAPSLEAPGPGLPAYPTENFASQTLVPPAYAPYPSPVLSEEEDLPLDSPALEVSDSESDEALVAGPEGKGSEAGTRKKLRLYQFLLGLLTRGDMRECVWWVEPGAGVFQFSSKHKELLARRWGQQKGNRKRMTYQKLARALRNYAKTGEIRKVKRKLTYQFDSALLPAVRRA

## CACTCT
[1]
  binding signal: 1.27 fold enrichment (6-mer frequency, TF over GST control)
[2]
  binding signal: 1.25 fold enrichment (6-mer frequency, TF over GST control)
[3]
  binding signal: 1.19 fold enrichment (6-mer frequency, TF over GST control)
[4]
  binding signal: 1.24 fold enrichment (6-mer frequency, TF over GST control)
[5]
  binding signal: 1.36 fold enrichment (6-mer frequency, TF over GST control)
[6]
  binding signal: 1.38 fold enrichment (6-mer frequency, TF over GST control)
[7]
  binding signal: 1.34 fold enrichment (6-mer frequency, TF over GST control)
[8]
  binding signal: 1.23 fold enrichment (6-mer frequency, TF over GST control)
[9]
  binding signal: 1.34 fold enrichment (6-mer frequency, TF over GST control)
